± gives the standard deviation.
How the values were obtained:
Conditions in all cases: modulator concentration 10 µM
[1] = test system: RAW-Dual (murine macrophage reporter line); assay: NF-kB reporter (SEAP) activity fold change vs agonist alone; higher = enhanced NF-kB activity
Summary of the method: (§1)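 Compound reached 10 μM final in each well by pin transfer, onto RAW-Dual murine macrophage reporter cells seeded at 50 000 per well in 384-well plates. After 1 hour at 37 °C, the cells were stimulated overnight with a PRR agonist. SEAP in the supernatant was read with QUANTI-Blue at 620 nm absorbance for NF-κB, and Lucia luciferase was read with QUANTI-Luc luminescence for IRF. Each signal was turned into fold change against the mean agonist-only control on the same plate, and two replicate plates were averaged with propagated errors.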

[2] = test system: RAW-Dual (murine macrophage reporter line); assay: IRF reporter (Lucia luciferase) activity fold change vs agonist alone; higher = enhanced IRF activity
Summary of the method: as §1

[3] = test system: RAW-Dual (murine macrophage reporter line); assay: viability score (confluency relative to resting cells, overnight) (fraction); higher = more viable, active = viable (0.7 or more)
Summary of the method: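 RAW-Dual macrophages in 384-well plates were incubated overnight with compound, final concentration 10 μM. Confluency images from IncuCyte were processed in IncuCyte software into two masks covering all imaged wells. The viability score is each well's confluency relative to resting cells, and a compound met the cutoff when both masks exceeded 70% of resting cells.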

[4] = agonist: CpG ODN 1826 0.5 ug/mL

Structure (SMILES) | NF-kB reporter [1, 4] | NF-kB reporter ([1]; agonist: LPS 0.1 ug/mL) | NF-kB reporter ([1]; agonist: MPLA […]) | IRF reporter ([2]; agonist: 3'3'-cGAMP 10 ug/mL) | IRF reporter ([2]; agonist: LPS 0.1 ug/mL) | IRF reporter ([2]; agonist: MPLA […]) | viability score [3]
CCOc1ccc(C(CN)N2CCOCC2)cc1 (configuration not stated) | 1.07 ± 0.048 | 0.934 ± 0.079 | 1.08 ± 0.075 | 0.943 ± 0.046 | 1.33 ± 0.28 | 1.29 ± 0.44 | 0.941 (active)
O=C(NCCc1csc(-c2ccc(F)cc2)n1)c1ccc(Br)cc1 | 0.825 ± 0.064 | 1.18 ± 0.089 | 1.19 ± 0.043 | 0.693 ± 0.027 | 1.07 ± 0.11 | 1.19 ± 0.15 | 0.999 (active)
CCOc1nc2cccc(C(=O)OC(C)OC(=O)OC3CCCCC3)c2n1Cc1ccc(-c2ccccc2-c2nnn[nH]2)cc1 (configuration not stated) | 0.672 ± 0.089 | 0.762 ± 0.062 | 0.976 ± 0.092 | 1.1 ± 0.051 | 1.31 ± 0.089 | 1.47 ± 0.13 | 1.02 (active)
COc1ccc(CNC2CCCc3ccccc32)cc1OC (configuration not stated) | 0.648 ± 0.24 | 1.1 ± 0.09 | 0.981 ± 0.11 | 0.713 ± 0.026 | 1.12 ± 0.14 | 1.5 ± 0.29 | 0.508 (inactive)
COc1cc(=O)n(C)cc1C(=O)Nc1cccnc1 | 1.06 ± 0.065 | 0.817 ± 0.13 | 1.06 ± 0.065 | 0.943 ± 0.064 | 0.899 ± 0.17 | 0.915 ± 0.25 | 0.967 (active)
Cc1ccc(-c2cc(-c3ccccc3)nc(N3CCOCC3)n2)cc1 | 0.811 ± 0.077 | 1.01 ± 0.075 | 1.1 ± 0.076 | 0.71 ± 0.065 | 1.05 ± 0.047 | 1.17 ± 0.082 | 0.998 (active)
Oc1ccc(/C=C/c2cc(O)cc(O)c2)cc1 | 1.06 ± 0.16 | 1.23 ± 0.28 | 1.11 ± 0.084 | 0.695 ± 0.041 | 0.845 ± 0.13 | 0.798 ± 0.12 | 0.982 (active)
Cc1ncc(CC(=O)N2CCC(c3ccccc3Cl)S(=O)(=O)CC2)s1 (configuration not stated) | 0.884 ± 0.07 | 0.974 ± 0.12 | 0.972 ± 0.032 | 1.11 ± 0.092 | 0.981 ± 0.076 | 0.944 ± 0.24 | 1 (active)
Cc1cncc(CN2CCC(=C3c4ccc(Cl)cc4CCc4cccnc43)CC2)c1.O=C(O)/C=C/C(=O)O | 1.46 ± 0.14 | 1.19 ± 0.096 | 1.73 ± 0.23 | 0.931 ± 0.097 | 0.799 ± 0.092 | 1.29 ± 0.16 | 1 (active)
OC(C(=NN=C(c1ccccc1)C(O)c1ccccc1)c1ccccc1)c1ccccc1 (configuration not stated) | 0.662 ± 0.072 | 1.14 ± 0.072 | 1.03 ± 0.063 | 1.14 ± 0.038 | 1.48 ± 0.11 | 1.45 ± 0.19 | 0.974 (active)
CNc1ccc([N+](=O)[O-])cc1-n1cnc(-c2ccc([N+](=O)[O-])cc2)c1 | 0.853 ± 0.068 | 0.807 ± 0.038 | 1.37 ± 0.12 | 1.02 ± 0.046 | 1.41 ± 0.082 | 1.58 ± 0.15 | 1.02 (active)
C=C1CCC(OC(C)=O)C(C)=CCC2C1CC2(C)C (configuration not stated) | 0.932 ± 0.086 | 0.776 ± 0.1 | 0.752 ± 0.071 | 0.671 ± 0.038 | 0.928 ± 0.17 | 0.779 ± 0.24 | 1.03 (active)
CCC(C)C(=O)OC1CCC=C2C=CC(C)C(CCC3CC(O)CC(=O)O3)C21 (configuration not stated) | 0.946 ± 0.11 | 0.83 ± 0.061 | 1 ± 0.094 | 0.941 ± 0.046 | 1.24 ± 0.23 | 1.33 ± 0.32 | 1.05 (active)
COc1ccc(-c2cc(=O)oc3cc(OCc4cc5c(cc4Cl)OCO5)ccc23)cc1 | 0.738 ± 0.058 | 0.829 ± 0.13 | 1.08 ± 0.11 | 0.983 ± 0.053 | 1.17 ± 0.068 | 1.16 ± 0.15 | 1.01 (active)
CCC(=O)Nc1ccc(NC(=O)c2ccco2)c(OC)c1 | 0.828 ± 0.065 | 0.831 ± 0.11 | 1.08 ± 0.12 | 0.934 ± 0.044 | 1.32 ± 0.11 | 1.42 ± 0.18 | 1.01 (active)
COc1ccc(-n2c(C)c([N+](=O)[O-])c3ccc(O)cc32)cc1 | 0.835 ± 0.15 | 1.26 ± 0.1 | 1.34 ± 0.17 | 0.393 ± 0.021 | 0.594 ± 0.089 | 0.601 ± 0.063 | 0.999 (active)
COc1cc2ncnc(Nc3ccc(F)c(Cl)c3)c2cc1OCCCN1CCOCC1.Cl | 0.0798 ± 0.019 | 0.978 ± 0.06 | 1.08 ± 0.1 | 0.193 ± 0.015 | 0.835 ± 0.1 | 1.16 ± 0.11 | 0.592 (inactive)
CCOc1ccc(C(=O)NCc2cccnc2)cc1Br | 1.23 ± 0.07 | 1.06 ± 0.14 | 1.04 ± 0.036 | 0.911 ± 0.058 | 0.934 ± 0.14 | 1.08 ± 0.26 | 0.999 (active)
N#CC(=Cc1cn(Cc2ccccc2Cl)c2ccccc12)c1nn(CCO)c(N)c1C#N | 0.919 ± 0.077 | 0.959 ± 0.053 | 0.91 ± 0.058 | 0.909 ± 0.063 | 1.18 ± 0.17 | 0.936 ± 0.058 | 1.02 (active)
CN(C)CCOC(=O)COc1ccc(Cl)cc1.Cl | 1.11 ± 0.084 | 1.09 ± 0.088 | 1.01 ± 0.038 | 0.882 ± 0.076 | 0.963 ± 0.043 | 0.964 ± 0.08 | 0.999 (active)
COc1cc(C2Oc3cc(C4Oc5cc(O)cc(O)c5C(=O)C4O)ccc3OC2CO)ccc1O (configuration not stated) | 1.11 ± 0.083 | 1.07 ± 0.057 | 1.13 ± 0.029 | 0.988 ± 0.082 | 0.93 ± 0.17 | 1 ± 0.17 | 0.981 (active)
O=C(NN=Cc1c(O)ccc2ccccc12)c1ccccc1Br | 1.43 ± 0.11 | 1.24 ± 0.091 | 1.14 ± 0.092 | 0.612 ± 0.1 | 1.05 ± 0.074 | 0.873 ± 0.057 | 0.989 (active)
O=C(O)/C=C/c1ccc(Cn2ccnc2)cc1 | 0.812 ± 0.079 | 0.873 ± 0.05 | 1.07 ± 0.093 | 1.02 ± 0.062 | 1.16 ± 0.067 | 1.13 ± 0.12 | 1.01 (active)
CC(C)Oc1ccc(Br)cc1C=C(C#N)c1nn(CCO)c(N)c1C#N | 1.33 ± 0.11 | 1.16 ± 0.066 | 1.11 ± 0.077 | 0.91 ± 0.027 | 1.2 ± 0.22 | 1.03 ± 0.18 | 1.01 (active)
COc1ccc(C(=O)C=Cc2cc(OC)c(OC)cc2OC)c(OC)c1 | 0.958 ± 0.24 | 0.902 ± 0.13 | 0.839 ± 0.067 | 0.506 ± 0.013 | 1.15 ± 0.16 | 1.06 ± 0.17 | 1 (active)
CC1(C)OC(=O)NC1=O [Prestw-829] | 1 ± 0.076 | 1.07 ± 0.065 | 0.958 ± 0.024 | 0.93 ± 0.051 | 0.958 ± 0.13 | 1.01 ± 0.12 | 0.998 (active)
